Inconclusive results are not listed. Activity calls are given as the source filed them. How the source made its calls: active means hit-call score of the fitted dose curve at least 0.9, where 1 is the maximum; inconclusive means response in the unintended direction; inactive means score below 0.9.
Molecular target: rat Opioid Receptor, Non-selective Sodium (Na+) Binding, Oprm1 (gene 25601) (UniProt P33535)
Test: NVS_GPCR_rOpiate_NonSelectiveNa: NovaScreen (NVS) G Protein-Coupled Receptor Assay for rat Opioid Receptor, Non-selective Sodium (Na+) Binding (AID 2283311)
Summary of the method: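 Rat forebrain membranes, radioligand displacement with filter scintillation counting, 1.5 h incubation. Screened in duplicate at 25 µM; hits then run in concentration-response up to 50 µM; loss of binding fitted versus DMSO.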

Sequence of rat Opioid Receptor, Non-selective Sodium (Na+) Binding, Oprm1 (gene 25601) (P33535 whole entry, looked up): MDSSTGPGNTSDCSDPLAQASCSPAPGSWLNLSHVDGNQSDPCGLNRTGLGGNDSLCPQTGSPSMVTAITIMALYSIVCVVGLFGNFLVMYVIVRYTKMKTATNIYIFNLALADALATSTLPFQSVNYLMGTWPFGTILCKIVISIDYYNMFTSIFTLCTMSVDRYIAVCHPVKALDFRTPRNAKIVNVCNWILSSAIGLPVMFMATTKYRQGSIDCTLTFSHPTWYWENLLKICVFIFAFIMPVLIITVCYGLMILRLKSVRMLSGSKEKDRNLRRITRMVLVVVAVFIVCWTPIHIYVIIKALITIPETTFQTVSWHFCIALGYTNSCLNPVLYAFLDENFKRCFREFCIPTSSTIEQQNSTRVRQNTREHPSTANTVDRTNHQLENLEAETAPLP

SMILES	outcome	AC50
C#C[C@]1(O)CC[C@H]2[C@@H]3CCc4cc(O)ccc4[C@H]3CC[C@@]21C	inactive	
CC/C(=C(\c1ccccc1)c1ccc(OCCN(C)C)cc1)c1ccccc1	inactive	
O=C(c1ccc(OCCN2CCCCC2)cc1)c1c(-c2ccc(O)cc2)sc2cc(O)ccc12		1.96 µM (active)

Molecular target: rat Neonicotinoid receptor (NNR), Chrna7 (gene 25302) (UniProt Q05941)
Test: NVS_LGIC_rNNR_BungSens: NovaScreen (NVS) Ligand-Gated Ion Channel Assay for rat Neonicotinoid receptor (NNR) (AID 2283315)
Summary of the method: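 Radioligand displacement binding on rat cortical membranes, 2.5 h incubation, filtration and scintillation counting. Loss of specific binding fitted relative to DMSO.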

Sequence of rat Neonicotinoid receptor (NNR), Chrna7 (gene 25302) (Q05941 whole entry, looked up): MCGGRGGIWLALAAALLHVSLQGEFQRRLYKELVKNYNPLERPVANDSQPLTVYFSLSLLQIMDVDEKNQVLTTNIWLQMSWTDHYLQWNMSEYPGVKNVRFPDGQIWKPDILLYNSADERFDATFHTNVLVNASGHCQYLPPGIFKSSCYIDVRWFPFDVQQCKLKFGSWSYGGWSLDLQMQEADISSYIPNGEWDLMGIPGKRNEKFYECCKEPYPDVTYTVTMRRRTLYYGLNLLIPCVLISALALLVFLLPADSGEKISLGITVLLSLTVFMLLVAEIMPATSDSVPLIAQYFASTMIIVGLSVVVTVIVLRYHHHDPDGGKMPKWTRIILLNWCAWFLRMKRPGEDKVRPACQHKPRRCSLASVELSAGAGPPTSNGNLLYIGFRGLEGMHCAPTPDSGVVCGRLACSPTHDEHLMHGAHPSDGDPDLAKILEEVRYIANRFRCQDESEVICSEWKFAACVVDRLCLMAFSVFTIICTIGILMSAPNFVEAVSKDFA

SMILES	outcome	AC50
CC/C(=C(\c1ccccc1)c1ccc(OCCN(C)C)cc1)c1ccccc1	inactive	
Cc1cc(O)c(C)c(C)c1O	inactive	
C=C1CC[C@H]2O[C@]2(C)CC[C@@H]2[C@@H]1CC2(C)C		15.6 µM (active)
O=C(c1ccc(OCCN2CCCCC2)cc1)c1c(-c2ccc(O)cc2)sc2cc(O)ccc12	inactive	

— PubChem BioAssay (EPA / NIEHS)
